ID4 SMM = binds human ID4 protein on microarray; P47928; small molecule microarray, Flag-ID4 binding, fluorescence F/B; calls only; 1.2% of 31,000 active; call rule not given here;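 further: a binder raises fluorescence above local background on the spot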
Target sequence (P47928 whole entry, looked up): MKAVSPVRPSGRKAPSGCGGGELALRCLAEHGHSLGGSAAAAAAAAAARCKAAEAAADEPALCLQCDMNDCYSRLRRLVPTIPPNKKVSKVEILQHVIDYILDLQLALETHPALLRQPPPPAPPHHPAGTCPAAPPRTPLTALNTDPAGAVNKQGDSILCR
STK33 kin inh = blocks human STK33 kinase activity; Q9BYT3; ADP-Glo luminescence, MBP substrate; inhibition, % at 12.5 µM; 0.44% of 27,000 active; in the data active means inhibition above about 20%
NOMO-1 viab = STK33 inhibitor candidate reducing NOMO-1 cell viability; 7.5% of 37,000 active; inhibition, % (concentration not given with the values); NOMO-1 AML viability, CellTiter-Glo luminescence, 72 h; in the data active means inhibition above about 80%
p53 PUMA act = restores mutant p53 pathway signaling in SW480 cells | SW480 PUMA-promoter luciferase, p53 mutant reactivation | activation, % at 9.98 µM | 1.5% of 28,000 active | AID 624151; in the data active means activation above about 52%
* marks the source's active call; other numbers are inactive results; i = inactive; x = no result shown; + = active, no number. The full list was thinned out, with hits kept by preference.

SMILES	ID4 SMM	STK33 kin inh	NOMO-1 viab	p53 PUMA act
C[C@@H]1CN([C@H](C)CO)C(=O)c2cccc(NC(=O)Nc3cccc4ccccc34)c2O[C@@H]1CN(C)S(=O)(=O)c1ccc(Cl)cc1	i	x	-10	8
C[C@@H]1CN([C@H](C)CO)C(=O)Cc2cc(NC(=O)Nc3ccc(F)cc3)ccc2O[C@@H]1CN(C)CC1CC1	i	x	x	2
C[C@@H]1CN([C@@H](C)CO)C(=O)c2cccc(NS(=O)(=O)c3ccc(F)cc3)c2O[C@H]1CN(C)Cc1ccc(C(=O)Nc2ccccc2N)cc1	x	x	45	x
COC(=O)c1ccc(NC(=O)C2CCCCC2C(=O)O)cc1 (stereo unspecified)	i	-1	17	-3
CCOc1cc(C)c(Cl)cc1S(=O)(=O)n1cnc2ccccc21	i	-3	23	16
CNC[C@@H]1Oc2ccc(NS(=O)(=O)c3cccs3)cc2CC(=O)N([C@H](C)CO)C[C@H]1C	+	-1	-2	-3
C[C@@H]1CN([C@@H](C)CO)C(=O)c2cccc(NC(=O)Nc3ccccc3)c2O[C@@H]1CN(C)Cc1ccc2c(c1)OCO2	x	x	35	x
O=C(O)COc1ccc(OCCNC[C@@H](O)COc2ccccc2)cc1	+	x	x	6
Cc1cc(C(=O)Nc2cccc3c2O[C@H](CN(C)Cc2ccc(C(=O)O)cc2)[C@@H](C)CN([C@H](C)CO)C3=O)n(C)n1	x	x	1	x
C[C@@H]1CN([C@H](C)CO)C(=O)c2cc(NS(=O)(=O)c3ccc(Cl)cc3)ccc2O[C@@H]1CN(C)Cc1ccc(-c2ccccc2)cc1	x	x	109*	x
C[C@H](CO)N1C[C@H](C)[C@H](CN(C)Cc2ccc(C(F)(F)F)cc2)OCCCC[C@H](C)Oc2ccc(NC(=O)Nc3ccccc3)cc2C1=O	x	x	x	-72
CC1OC(OC2C(CO)OC(OC(=O)[C@]34CCC(C)(C)CC3C3=CCC5[C@@]6(C)CC[C@H](OC7OC(C)C(OC8OCC(O)(COC9OCC(O)C(OC%10OCC(OC%11OCC(O)(CO)C%11O)C(O)C%10O)C9O)C8O)C(O)C7O)C(C)(C)C6CC[C@@]5(C)[C@]3(C)CC4)C(O)C2O)C(O)C(O)C1O (stereo partly specified)	i	-10	100*	-16
O=C(O)COc1ccc(NC(=O)c2ccc(NC(=O)c3ccco3)cc2)cc1	+	12	18	-14
COCCNC(=O)COc1ccc(OCCNC[C@@H](O)COc2ccccc2)cc1	i	x	x	-13
O=S(=O)(c1cc(C(F)(F)F)ccc1Cl)N1CCN(Cc2cccc(OCCO)c2)CC1	x	-3	x	x
C[C@@H]1CN([C@H](C)CO)C(=O)c2cccc(NC(=O)C3CCOCC3)c2O[C@@H]1CN(C)Cc1ccc(C(=O)Nc2ccccc2N)cc1	x	x	107*	x
Cc1ccc(S(=O)(=O)N(C)C[C@@H]2Oc3ccc(NC(=O)Nc4ccc(C(F)(F)F)cc4)cc3C(=O)N([C@@H](C)CO)C[C@H]2C)cc1	x	1	75	x
CN1C(=O)c2ccccc2NC(=O)/C1=C\c1ccccc1	x	1	2	11
Cn1c(=O)c2c(ncn2CC(=O)Nc2ccncc2)n(C)c1=O	i	x	x	4
O=C(O[C@H]1[C@H](Oc2ccccc2COC(=O)C2(O)C=CCCC2=O)O[C@H](CO)[C@@H](O)[C@@H]1O)c1ccccc1 (stereo partly specified)	i	-1	121*	x
C[C@@H]1CN([C@@H](C)CO)C(=O)c2cccc(NC(=O)Nc3ccc(F)cc3)c2O[C@@H]1CN(C)Cc1ccc(C(F)(F)F)cc1	i	x	88*	-24
C[C@@H]1CN([C@H](C)CO)C(=O)Cc2cc(NC(=O)CCCCCC(=O)Nc3ccccc3N)ccc2O[C@H]1CN(C)Cc1ccc(-c2ccccc2)cc1	x	x	140*	x
COc1ccc(NC(=O)Nc2ccc3c(c2)CC(=O)N([C@H](C)CO)C[C@H](C)[C@H](CN(C)Cc2ccc(C(=O)Nc4ccccc4N)cc2)O3)cc1	x	x	127*	x
N#C/C(=C\c1ccc(O)c(O)c1)C(=O)NCCCc1ccccc1	x	3	92*	0
COc1ccc(S(=O)(=O)N(C)C[C@@H]2Oc3c(NC(=O)c4ccncc4)cccc3C(=O)N([C@H](C)CO)C[C@@H]2C)cc1	i	x	16	0
SMILES	ID4 SMM	STK33 kin inh	NOMO-1 viab	p53 PUMA act
C[C@@H]1CN([C@@H](C)CO)C(=O)Cc2cc(NC(=O)NC3CCCCC3)ccc2O[C@@H]1CN(C)Cc1ccncc1	i	8	-1	1
COc1cccc(S(=O)(=O)N(C)C[C@H]2Oc3ncc(-c4cccc(C(=O)N(C)C)c4)cc3C(=O)N([C@H](C)CO)C[C@@H]2C)c1	+	x	x	3
O=C1Cc2c([nH]c3ccc(Br)cc23)-c2ccccc2N1	x	3	89*	x
COc1ccc(S(=O)(=O)Nc2ccc3c(c2)C(=O)N([C@@H](C)CO)C[C@@H](C)[C@H](CN(C)Cc2ccc(Cl)c(Cl)c2)O3)cc1	x	-1	118*	x
Cc1cccc(C)c1Nc1scc(C)[n+]1C	x	x	-2	x
O=C(c1ccccc1)c1ccc(-c2ccccc2)cc1	x	x	91*	x
COc1ccc(CCNC(=S)Nc2ccncc2)cc1OC	i	4	113*	-13
COc1ccc(CN(C)C[C@@H]2Oc3ccc(NC(=O)Nc4ccc(C(F)(F)F)cc4)cc3C(=O)N([C@H](C)CO)C[C@@H]2C)cc1	i	2	114*	-9
C[C@@H]1CN([C@H](C)CO)C(=O)c2cc(NS(=O)(=O)c3cccs3)ccc2O[C@H]1CN(C)Cc1ccc(-c2ccccc2)cc1	i	x	20	15
O=C(Cn1c(=O)oc2ccccc21)Nc1sc2c(c1C(=O)O)CCCC2	+	-1	-7	3
COc1ccc(S(=O)(=O)Nc2ccc3c(c2)C(=O)N([C@H](C)CO)C[C@H](C)[C@H](CN(C)Cc2ccc(-c4ccccc4)cc2)O3)cc1	x	x	24	x
Cc1noc(C)c1S(=O)(=O)Nc1ccc2c(c1)C(=O)N([C@H](C)CO)C[C@H](C)[C@@H](CN(C)Cc1ccc(C(=O)Nc3ccccc3N)cc1)OCCCC[C@@H](C)O2	x	x	127*	x
C[C@@H]1CN([C@@H](C)CO)C(=O)c2cc(NS(=O)(=O)c3ccc(F)cc3)ccc2O[C@H]1CN(C)Cc1ccc(-c2ccccc2)cc1	x	x	107*	x
C[C@@H]1CN([C@@H](C)CO)C(=O)c2cccc(N(C)C)c2O[C@@H]1CN(C)Cc1ccc(C(=O)Nc2ccccc2N)cc1	x	x	128*	x
CCCN(C)C[C@@H]1OCCCC[C@@H](C)Oc2ccc(NC(=O)CCC(F)(F)F)cc2C(=O)N([C@H](C)CO)C[C@@H]1C	x	1	7	x
C[C@H]1CN([C@@H](C)CO)C(=O)Cc2cc(NC(=O)CCCCCC(=O)Nc3ccccc3N)ccc2O[C@H]1CN(C)CC1CCCCC1	x	x	138*	x
C[C@H](CO)N1C[C@H](C)[C@H](CN(C)Cc2ccc(Cl)c(Cl)c2)Oc2ccc(NC(=O)C3CCCCC3)cc2C1=O	x	0	37	x
C[C@@H]1CN([C@H](C)CO)C(=O)Cc2cc(NC(=O)Nc3ccc(F)cc3)ccc2O[C@@H]1CN(C)CC1CCCCC1	x	-3	100*	x
C[C@H](CO)N1C[C@H](C)[C@H](CN(C)C(=O)C2CCCCC2)OCCCC[C@H](C)Oc2ccc(NS(=O)(=O)c3cccs3)cc2C1=O	i	x	x	-12
O=C1c2ccccc2O[C@@H](c2ccc(Cl)cc2)[C@@H]1O	x	x	114*	x
COc1ccc2c(c1OC)C(=O)O[C@@H]2[C@H]1c2c(cc3c(c2OC)OCO3)CCN1C	x	0	31	-5
O=c1c(O[C@@H]2OC[C@H](O)[C@H](O)[C@H]2O)c(-c2ccc(O)c(O)c2)oc2cc(O)cc(O)c12	x	8	10	3
C[C@H](CO)N1C[C@H](C)[C@@H](CN(C)C(=O)NC2CCCCC2)Oc2ccc(N(C)C)cc2C1=O	i	x	5	2
C[C@@H]1CN([C@H](C)CO)C(=O)Cc2cc(NC(=O)CCCCCC(=O)Nc3ccccc3N)ccc2O[C@@H]1CN(C)Cc1ccc(Cl)c(Cl)c1	x	x	137*	x
C[C@@H]1CCCCO[C@H](CN(C)Cc2ccc(C(F)(F)F)cc2)[C@@H](C)CN([C@H](C)CO)C(=O)c2cc(NC(=O)CCCCCC(=O)Nc3ccccc3N)ccc2O1	x	x	131*	x

Source: PubChem
